The results in this text go back to PubChem BioAssay.

Experiment [1] concerns Wnt5a (protein binding on small-molecule microarray). Description: Wnt5a binders on small-molecule microarray, primary screen, biophysical, 635/667 nm fluorescence (AID 1142).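 Further: fluorescence read at 667 nm with signal to noise per printed feature.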 The following applies: 635 nm fluorescence, higher = more signal.
Experiment [2] in a line: cell viability in Huh7 cells, primary screen, cytotoxicity control for HCV replication inhibitor project, CellTiter-Glo luminescence, basal, 48 h (AID 1143).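 Further: Huh7 hepatoma cells carrying a hepatitis C replication reporter with no stimulus; test concentration not given here.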 Conditions: Huh7 HCV replicon, higher = more signal, called active from +8 up or from −8 down.
A short description of experiment [3]: P. aeruginosa biofilm formation inhibitors, primary screen, PAO1 strain, BacTiter-Glo luminescence, LB-PBS (AID 1144). The following applies: 12 h, higher = more signal.
Experiment [4] is described as follows: CREB reporter modulators without forskolin, primary screen, cell-based, PC12, CRE-LacZ reporter, unstimulated (AID 1145). Conditions: no forskolin, luminescence, 4.5 h, higher = more signal, called active from +8 up or from −8 down.
Experiment [5] can be described thus: CREB reporter modulators under forskolin, primary screen, cell-based, PC12, CRE-LacZ reporter, forskolin-stimulated (AID 1146).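 Further: PC12 cells with 6xCRE LacZ reporter stimulated by forskolin 10 µM; beta-galactosidase reporter signal reflecting CREB driven transcription.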 Conditions: luminescence, 4.5 h, higher = more signal, called active from +8 up or from −8 down.
Experiment [6] addresses Streptavidin (Streptomyces avidinii) (UniProt P22629). Description: streptavidin binders on small-molecule microarray, primary screen, artefact control for SMM compound annotation, biophysical, 635/667 nm fluorescence (AID 1147).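 Further: signal reflects streptavidin binding to arrayed compounds as a control protein.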 The following applies: streptavidin binding, higher = more signal.
Experiment [7] can be described thus: small-molecule binders of probe aInhba, primary screen, biochemical, small-molecule microarray, 635/667 nm fluorescence (AID 1148).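 Further: score merges 667nm spot fluorescence with signal-to-noise for antibody binding to printed compounds.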 Conditions: higher = more signal.
For experiment [8], the target named is Torsin-1A (Homo sapiens) (UniProt O14656). Description: torsin A binders from cell lysate, primary screen, small-molecule microarray, wild-type, 635/667 nm (AID 1149). Conditions: COS7 hTOR1A-WT lysate, 635 nm fluorescence, higher = more signal.
Torsin-1A (Homo sapiens), sequence (O14656 whole entry, looked up): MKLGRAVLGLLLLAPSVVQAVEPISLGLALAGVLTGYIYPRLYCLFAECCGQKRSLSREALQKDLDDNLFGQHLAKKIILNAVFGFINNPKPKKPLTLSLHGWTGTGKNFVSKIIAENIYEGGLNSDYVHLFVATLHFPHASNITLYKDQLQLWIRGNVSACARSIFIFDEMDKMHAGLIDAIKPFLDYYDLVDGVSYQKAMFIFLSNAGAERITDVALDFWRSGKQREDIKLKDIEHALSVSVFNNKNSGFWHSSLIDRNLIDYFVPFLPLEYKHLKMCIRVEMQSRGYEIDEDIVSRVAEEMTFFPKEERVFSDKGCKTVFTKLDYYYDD
Experiment [9] has the same target. The experiment can be described thus: small-molecule binders of mutant TOR1A in lysate, primary screen, cell lysate, small-molecule microarray, COS7 lysate, 635/667 nm fluorescence (AID 1150).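 Further: score pools 667 nm emission and signal to noise measuring lysate protein binding.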 The following applies: COS7 hTOR1A mutant lysate, 635 nm fluorescence, higher = more signal.
Experiment [10] deals with Sonic hedgehog protein (Shh). The experiment can be described thus: small-molecule binders of Shh protein, primary screen, biochemical, small-molecule microarray, 635/667 nm fluorescence (AID 1151).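 Further: Shh protein binding to compounds spotted on small-molecule microarray slides; score combines spot fluorescence intensity with signal-to-noise across triplicate slides.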 Conditions: small-molecule microarray binding, 635 nm fluorescence; higher = more signal.

Active and inactive are the calls of the source. Unless noted, how the calls were made is not given here.

Streptavidin (Streptomyces avidinii), sequence (P22629 whole entry, looked up): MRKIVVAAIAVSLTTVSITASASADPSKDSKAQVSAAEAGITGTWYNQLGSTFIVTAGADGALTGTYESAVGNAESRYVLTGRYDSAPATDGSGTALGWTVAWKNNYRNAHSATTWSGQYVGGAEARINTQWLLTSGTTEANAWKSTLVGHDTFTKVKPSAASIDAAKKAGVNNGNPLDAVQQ

On to `CC(c1ccccc1)C(O)C1C=CC2C(=O)N(C)C(=O)C2N1N(c1ccccc1)c1ccccc1` (stereo not given), for which the composite z-score in [1] was 0.156; in experiment [6], 0.377; in [7] it was 0.153; in the experiment with Torsin-1A (Homo sapiens) [8] it was 0.18; with Torsin-1A (Homo sapiens) [9], 0.426; in [10], -0.586. In addition, the z-score is 0.066 (inactive) in experiment [2], -0.131 (inactive) in experiment [3], 0.443 (inactive) in experiment [4] and 0.696 (inactive) in experiment [5].
Consider `Cc1ccc(S[C@]2(C(=O)NC(C)C)CC(=O)N(Cc3cc(C(F)(F)F)cc(C(F)(F)F)c3)[C@@H]2c2ccc(CO)cc2I)cc1`, for which the composite z-score is -0.168 in experiment [1]; -0.995 in experiment [6]; -0.148 in experiment [7]; 0.61 in the experiment with Torsin-1A (Homo sapiens) [8]; 1.66 with Torsin-1A (Homo sapiens) [9]; -0.0174 in experiment [10]. Also, the z-score in experiment [2] is -1.11 (inactive); in experiment [3], 0.381 (inactive); in [4], -0.554 (inactive); in experiment [5], 1.28 (inactive).
On to `O=C1C[C@@](C(=O)NC2CC2)(c2ccc([N+](=O)[O-])cc2)[C@@H](c2ccc(CO)cc2I)N1CC12CC3CC(CC(C3)C1)C2`, for which the composite z-score in experiment [1] is 0.157; in [6], 0.376; in experiment [7], -0.134; with Torsin-1A (Homo sapiens) [8] it was -0.371; with Torsin-1A (Homo sapiens) [9], 0.362; in experiment [10], 1.95. The z-score in [2] is -5.82 (inactive); in experiment [3], 0.87 (inactive); in [4], 0.818 (inactive); in [5], 1.25 (inactive).
Take `O=C(N1CCCCC1)[C@@]1(CCS(=O)(=O)c2ccccc2)N=C(c2ccc(OCCCO)cc2)O[C@H]1c1ccccc1`: the composite z-score in [1] is 1.31; in [6], -0.123; in [7], -0.0112; with Torsin-1A (Homo sapiens) [8], 1.06; with Torsin-1A (Homo sapiens) [9], 0.623; in experiment [10], -0.442. The z-score is -5.06 (inactive) in experiment [2], -0.725 (inactive) in [3], 0.909 (inactive) in experiment [4] and -0.516 (inactive) in experiment [5].
On to `COC(=O)Cn1c(C(=O)N2CCCC2)cc2c1C[C@H]1CN(C(=O)c3ccccc3)[C@@](Cc3ccc(OC)cc3)(C(=O)OC)[C@@H]21`, for which the composite z-score in experiment [1] is 0.381; in experiment [6], 0.927; in experiment [7] it was 0.711; with Torsin-1A (Homo sapiens) [8], -0.0629; with Torsin-1A (Homo sapiens) [9], 0.306; in experiment [10] it was -0.812. The z-score was -2.77 (inactive) in experiment [2], 0.74 (inactive) in [3], 1.72 (inactive) in experiment [4] and 1.59 (inactive) in experiment [5].
Take `COCCOC(=O)N1C(=O)[C@@]2(c3cc(C#CCCO)ccc31)[C@H](c1ccc(O)cc1)N1[C@H](c3ccccc3)[C@H](c3ccccc3)OC(=O)[C@H]1[C@@H]2C(=O)Nc1nc2ccccc2s1`: the composite z-score in [1] is 0.607; in [6], 0.996; in [7], -0.0062; with Torsin-1A (Homo sapiens) [8] it was -0.0624; in the experiment with Torsin-1A (Homo sapiens) [9] it was 0.236; in experiment [10] it was 2.03. For the same molecule, the z-score in experiment [2] is -2.49 (inactive); in experiment [3], -1.24 (inactive); in [4], -1.7 (inactive); in [5], -0.0062 (inactive).
Take `CC1CC/C=C\[C@H]2OC34C=CCN(Cn5nnc6ccccc65)C(=O)[C@H]3N(C(C)CO)C(=O)[C@@H]4C2C(=O)O1` (stereo not given in full): the composite z-score was -0.501 in [1]; -0.465 in experiment [6]; -0.0675 in experiment [7]; -0.276 with Torsin-1A (Homo sapiens) [8]; -1 in the experiment with Torsin-1A (Homo sapiens) [9]; -0.362 in experiment [10]. Further, the z-score in [2] is 0.349 (inactive); in experiment [3] it was -0.182 (inactive); in experiment [4] it was -1.03 (inactive); in experiment [5] it was -0.542 (inactive).
As to `C[C@H]1C2[C@H](Cc3ccccc3)NC(=O)[C@]23C(=O)N[C@H](Cc2ccccc2)C(=O)N[C@@H](Cc2ccccc2)C(=O)NC/C=C\C/C=C/C3[C@@H]2O[C@]12C` (stereo not given in full), the composite z-score in experiment [1] was 0.0327; in [6], -0.214; in [7] it was 0.173; with Torsin-1A (Homo sapiens) [8] it was -0.0236; with Torsin-1A (Homo sapiens) [9], 0.147; in experiment [10], 1.65. Besides, the z-score in experiment [2] is -3.18 (inactive); in experiment [3], 0.593 (inactive); in experiment [4], 0.311 (inactive); in [5] it was -1.85 (inactive).
`C#CCCCON=C1C[C@@H](O)[C@@H](O)[C@@H]2[C@@H]3C(=O)N(Cc4ccc5c(c4)OCO5)C(=O)[C@@H]3CC[C@H]12`: the composite z-score was 0.322 in experiment [1]; 1.26 in [6]; -0.261 in experiment [7]; 0.572 with Torsin-1A (Homo sapiens) [8]; 0.267 with Torsin-1A (Homo sapiens) [9]; 1.42 in experiment [10]. Moreover, the z-score in experiment [2] is 0.0582 (inactive); in [3], 0.448 (inactive); in experiment [4] it was -0.657 (inactive); in experiment [5], 0.653 (inactive).
In the case of `O=C1O[C@H](c2ccccc2)[C@H](c2ccccc2)N2[C@H]1[C@@H](C(=O)Nc1nc3ccccc3s1)[C@]1(C(=O)Nc3ccc(C#CC4=CCCCC4)cc31)[C@H]2c1ccccc1OCCO`, the composite z-score in experiment [1] is 0.266; in experiment [6], 0.841; in experiment [7], 0.0649; with Torsin-1A (Homo sapiens) [8], 0.552; with Torsin-1A (Homo sapiens) [9] it was 0.0083; in experiment [10], 1.63. Besides, the z-score was -4.26 (inactive) in experiment [2], 0.331 (inactive) in experiment [3], 0.619 (inactive) in [4] and -0.0292 (inactive) in [5].
With `CCCNC(=O)[C@@H]1c2ccccc2C(=O)N(C2CCCCC2)[C@H]1c1ccc(CO)cc1`, the composite z-score in experiment [1] is 0.15; in [6], 0.573; in [7], 0.0589; with Torsin-1A (Homo sapiens) [8], -0.244; with Torsin-1A (Homo sapiens) [9] it was 0.0805; in [10] it was 0.573. Also, the z-score in experiment [2] is -0.64 (inactive); in experiment [3], -0.255 (inactive); in experiment [4], -0.062 (inactive); in experiment [5], -0.224 (inactive).
Consider `CCCC=C(CCC)[C@@H](NS(=O)(=O)c1ccc(-c2ccccc2)cc1)c1ccc(C(=O)OC)cc1`, for which the composite z-score in [1] is -0.228; in experiment [6], 0.111; in [7] it was -0.0791; in the experiment with Torsin-1A (Homo sapiens) [8], -0.269; in the experiment with Torsin-1A (Homo sapiens) [9], -0.383; in experiment [10], -0.948. For the same molecule, the z-score in [2] is -3.56 (inactive); in [3], -0.308 (inactive); in experiment [4], -0.182 (inactive); in [5], -0.289 (inactive).
Regarding `Cc1ccccc1C(O)C1C=CC2C(=O)N(c3ccccc3)C(=O)C2N1Nc1ccc(C#N)cc1` (stereo not given), the composite z-score in experiment [1] is 0.51; in [6], 2.17; in experiment [7], 0.816; in the experiment with Torsin-1A (Homo sapiens) [8] it was 0.261; with Torsin-1A (Homo sapiens) [9], 1.58; in [10], -0.442. Further, the z-score in [2] is 0.466 (inactive); in experiment [3], -1.14 (inactive); in [4] it was -0.133 (inactive); in experiment [5], 1.66 (inactive).
With `[N-]=[N+]=NCc1ccccc1C[C@]1(C(=O)N2CCCCC2)N=C(c2ccc(OCCCO)cc2)O[C@H]1c1ccccc1CN=[N+]=[N-]`, the composite z-score in experiment [1] is 0.129; in [6] it was 0.995; in experiment [7] it was 0.233; in the experiment with Torsin-1A (Homo sapiens) [8] it was 0.064; with Torsin-1A (Homo sapiens) [9], 0.741; in experiment [10], -0.0292. The z-score in experiment [2] is -4.48 (inactive); in [3], 0.447 (inactive); in [4], 1.88 (inactive); in [5], 0.102 (inactive).
For the molecule `CC(=O)NCCCC[C@@H]1NC(=O)[C@@H]2C[C@H](C(=O)NCc3ccc(F)cc3)[C@H](c3cccc(OCCO)c3)N2C1=O`, the composite z-score was 0.0719 in experiment [1]; -0.454 in experiment [6]; -0.0209 in [7]; 0.544 in the experiment with Torsin-1A (Homo sapiens) [8]; 1.05 with Torsin-1A (Homo sapiens) [9]; 1.8 in [10]. The z-score in experiment [2] was -0.608 (inactive); in [3] it was -0.225 (inactive); in experiment [4], 0.537 (inactive); in experiment [5] it was 0.517 (inactive).
